Source: PubChem BioAssay (The Scripps Research Institute Molecular Screening Center)
Hits are enriched below; roughly 4.1% of the tested compounds scored in any of these assays.
hcDAF12 agonist: activates DAF-12 receptor from parasite H. contortus | HEK293 hcDAF-12 lit1-tk-luc reporter, luminescence; 0% DMSO, 100% Δ7-dafachronic acid | activation, % at 6.8 µM | hit rate 1.4% among 370,000;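 active = activation above the mean of all tested compounds plus 3 SD, cut at about 5.5% in these data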;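 also: 100% = response to 3 µM Δ7-dafachronic acid high control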
hgDAF-12 ag: agonists of H. glycines DAF-12 nuclear receptor | activation, % at 6.8 µM | AID 687014 | hit rate 1.8% among 370,000 | HEK293 GAL4-hgDAF12 UAS-luciferase reporter, agonist luminescence; normalized to butyrate control;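 active = activation above a cutoff set at the mean of all screened compounds plus 3 SD, cut at about 10% in these data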;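 also: 0% = DMSO wells and 100% = sodium butyrate wells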
DAX1 inh-1: DAX1 (NR0B1) inhibition, primary screen. HEK293T StAR-luciferase reporter, SF-1/DAX-1 repression relief. inhibition, % at 6.8 µM. hit rate 1.1% among 370,000;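 active = inhibition above the mean over all tested compounds plus 3 SD, cut at about 3.6% in these data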;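 also: 0% = DAX-1 cells with DMSO and 100% = cells lacking DAX-1 with DMSO; higher inhibition means more luminescence from relief of DAX-1 repression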
DAX1 inh-2: inhibitors of human orphan nuclear receptor DAX1 (NR0B1) | HEK293 Gal4-DAX1 luciferase reporter, luminescence | inhibition, % at 6.75 µM | hit rate 0.99% among 340,000 | AID 504766;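 active = inhibition above the mean over all tested compounds plus 3 SD, cut at about 4.2% in these data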;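 also: 0% = DAX1-transfected cells with DMSO and 100% = empty-vector control cells with DMSO; inhibition shows as a rise in luminescence from relieved DAX1 repression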
ssDAF-12 act: S. stercoralis DAF-12 activation, primary screen; HEK293 ssDAF-12/GRIP1 lit1-tk-luc reporter, luminescence; % of 3 µM dafachronic acid response; hit rate 1% among 370,000; activation, % at 6.8 µM;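 active = activation above the mean over all tested compounds plus 3 SD, cut at about 0.9% in these data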;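 also: 0% = DMSO-only wells and 100% = 3 µM delta7-dafachronic acid wells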
DAX1 inh confirm: NR0B1 (human) inhibition, confirmation; HEK293T StAR-promoter luciferase reporter, SF-1/DAX-1 repression; shares compounds with DAX1 inh-1; hit rate 87% among 2,400; AID 652134; inhibition, % at 6.8 µM;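 active = inhibition above the average of every tested compound plus 3 SD, cut at about 3.8% in these data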;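 also: 0% = DAX-1 cells with DMSO and 100% = no DAX-1 control cells with DMSO; active compounds raise luminescence by relieving repression of the StAR reporter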
SF1 AF2mut Luc: nonselective inhibitor or artifact in SF-1 mutant DAX1 counter-screen | shares compounds with DAX1 inh-1 | HEK293 StAR-luciferase, SF-1 AF2 mutant, luminescence | inhibition, % at 6.8 µM | hit rate 78% among 2,400 | AID 652136;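 active = inhibition above the mean of all tested compounds plus 3 SD, cut at about 3% in these data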;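 also: 0% = DAX-1 transfected cells with DMSO and 100% = cells without DAX-1 with DMSO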
LXRb hcDAF ctr: activates human LXR-beta, counter-screen for hcDAF-12 agonists; HEK293 Gal4-LXR tk-luc reporter, luminescence, 24 h; normalized: DMSO 0%, positive control 100%; AID 743027; activation, % at 6.8 µM; 3,400 tested, under 10 active; shares compounds with hcDAF12 agonist;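 active = mean percent activation of the reporter above a cutoff set as the average over tested compounds plus their standard deviation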
Target sequence (P55055 whole entry, looked up, the tested form may be a part): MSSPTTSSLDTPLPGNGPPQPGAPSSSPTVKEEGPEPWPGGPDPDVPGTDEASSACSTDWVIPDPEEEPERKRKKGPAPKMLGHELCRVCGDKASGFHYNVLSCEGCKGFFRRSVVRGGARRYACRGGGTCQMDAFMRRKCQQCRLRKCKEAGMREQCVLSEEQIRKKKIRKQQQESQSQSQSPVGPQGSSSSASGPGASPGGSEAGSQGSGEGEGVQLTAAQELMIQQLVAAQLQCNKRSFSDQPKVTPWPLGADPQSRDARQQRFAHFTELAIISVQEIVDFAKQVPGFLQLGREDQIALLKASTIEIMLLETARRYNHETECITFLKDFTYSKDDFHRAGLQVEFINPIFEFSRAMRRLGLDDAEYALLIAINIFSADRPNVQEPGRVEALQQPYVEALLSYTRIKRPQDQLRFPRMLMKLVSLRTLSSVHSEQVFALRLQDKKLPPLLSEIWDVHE
hcDAF12 ag: hcDAF-12 agonism, confirmation assay | HEK293 hcDAF-12 lit1-tk-luc reporter, luminescence; % of Δ7-dafachronic acid response | hit rate 61% among 3,400 | activation, % at 6.8 µM | shares compounds with hcDAF12 agonist;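 active = mean activation across triplicate tests above the threshold derived from the earlier primary screen, cut at about 5.5% in these data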;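 also: 0% = DMSO only wells and 100% = 3 µM Δ7-dafachronic acid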
hgDAF12 conf: hgDAF-12 agonism, confirmation assay. hit rate 80% among 3,300. activation, % at 6.8 µM. AID 743050. shares compounds with hgDAF-12 ag. HEK293 GAL4-hgDAF12 luciferase reporter, agonist mode; percent of butyrate response;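 active = mean activation over triplicate wells above the hit cutoff derived from the earlier primary screen, cut at about 11% in these data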;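 also: 0% = DMSO low control and 100% = 2 mM sodium butyrate high control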
LXR ag 2: activates human LXR-beta, counter-screen for DAF-12 agonists; 3,300 tested, under 10 active; HEK293 Gal4-LXR luciferase reporter, 24 h; activation, % at 6.8 µM; shares compounds with hgDAF-12 ag; AID 743051;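 active = mean activation of the triplicate above a set limit carried over from the primary screen, none filed active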
* = called active by the depositor; nt = no result shown.

SMILES	hcDAF12 agonist	hgDAF-12 ag	DAX1 inh-1	DAX1 inh-2	ssDAF-12 act	DAX1 inh confirm	SF1 AF2mut Luc	LXRb hcDAF ctr	hcDAF12 ag	hgDAF12 conf	LXR ag 2
CCCc1cc(=O)n2[nH]c(NCc3c(Cl)cccc3Cl)nc2n1	2	5	0	0	0	nt	nt	nt	nt	nt	nt
O=C(O)Cn1c(O)c(C2=c3ccccc3=NC2=O)sc1=O	5	2	0	0	0	nt	nt	nt	nt	nt	nt
Cc1cc(C)c2sc(NC(=O)C3=COCCO3)nc2c1	10*	21*	14*	2	0	9.5*	4.3*	1	5	17*	1
COc1ccc(-n2c(SCC(=O)Nc3cc(C)c(NC(=O)c4ccccc4)cc3OC)nnc2-c2ccco2)cc1	2	-3	-3	nt	0	nt	nt	nt	nt	nt	nt
COc1ccc(Nc2ncnc3ccccc23)cc1	1	9	1	1	-1	nt	nt	nt	nt	nt	nt
O=C(CC1CCCC1)N[C@@H](Cc1cccnc1)C(=O)N1CCC[C@H]1C(=O)NC1CCCC1	-1	-2	1	nt	-2	nt	nt	nt	nt	nt	nt
CCOC(=O)CC(=O)Nc1nc2ccccc2s1	0	2	0	0	-1	nt	nt	nt	nt	nt	nt
Cc1ccc(S(=O)(=O)NCc2nnnn2-c2ccc(F)cc2)cc1	3	3	0	0	-1	nt	nt	nt	nt	nt	nt
Cc1cc(O)c(-c2cc(C(=O)Nc3cccnc3)[nH]n2)cc1C	6.3*	20*	4.8*	3	1	16*	7.0*	nt	nt	16*	1
Cc1ccc(N=Nc2c(N)nn3c(N)c(C#N)c(C)nc23)cc1	0	2	1	2	-1	nt	nt	nt	nt	nt	nt
CCOC(=O)c1c(C)[nH]c(N=Nc2cccc(OC)c2)c1C	5.9*	16*	4.9*	3	0	16*	8.0*	nt	nt	21*	1
COc1ccc2c(CN(C)Cc3ccccc3)cc(=O)oc2c1	2	15*	7.2*	nt	1	7.6*	4.1*	nt	nt	15*	1
COc1ccc(N2CCN(CCCNC(=O)Cn3c(=O)c4cccn4c4c(C)ccnc43)CC2)cc1	0	2	nt	nt	-2	nt	nt	nt	nt	nt	nt
COc1ccc(C(=O)NNC(=S)Nc2ccccc2)cc1	4	17*	10*	2	0	16*	12*	nt	nt	15*	1
O=C1C(=Cc2ccc(Cl)cc2)CCc2ccccc21	3	15*	7.4*	nt	-1	7.4*	3.3*	nt	nt	3	1
COc1ccc(-c2nc3ccccc3s2)cc1NC(C)=O	9.6*	19*	8.9*	2	0	8.2*	4.0*	1	7.8*	16*	1
CN(C)/N=C/c1cc([N+](=O)[O-])ccc1O	0	0	1	-2	-1	nt	nt	nt	nt	nt	nt
COC(=O)CC1C(=O)NCCN1C(=O)c1ccccc1 (stereo unspecified)	0	1	0	2	-1	nt	nt	nt	nt	nt	nt
O=C(OCC(=O)N1CCc2ccccc21)c1ccccc1[N+](=O)[O-]	7.5*	18*	7.1*	1	2.6*	17*	9.6*	1	8.4*	17*	1
COc1ccc(-c2cn3cc(C(F)(F)F)cc(Cl)c3n2)cc1	12*	23*	5.1*	3	2.6*	8.7*	6.9*	1	15*	21*	1
COC(=O)CCNC(=O)c1ccc2nc(Cc3ccc(OC)cc3)oc2c1	0	0	0	-1	-1	nt	nt	nt	nt	nt	nt
